# Laboratory results taken from article PMC7862700, “An all-to-all approach to the identification of sequence-specific readers for epigenetic DNA modifications on cytosine”.
# What was measured:
# Test in all cases: DAPPL (digital affinity profiling via proximity ligation, sequencing); 10 mM Tris-HCl pH 7.5, 50 mM NaCl, 1 mM DTT, 4% glycerol, room temperature, 30 min; GST-TFs on glutathione beads, 16-mer random dsDNA library, 0.1% formaldehyde crosslink after washing; high values mean tight binding
# [1] = biological target: T1, FEV (Homo sapiens, UniProt Q99581 1-238); conditions: protein: recombinant; tags: N-terminal GST; dsDNA, one strand shown
# T1 sequence: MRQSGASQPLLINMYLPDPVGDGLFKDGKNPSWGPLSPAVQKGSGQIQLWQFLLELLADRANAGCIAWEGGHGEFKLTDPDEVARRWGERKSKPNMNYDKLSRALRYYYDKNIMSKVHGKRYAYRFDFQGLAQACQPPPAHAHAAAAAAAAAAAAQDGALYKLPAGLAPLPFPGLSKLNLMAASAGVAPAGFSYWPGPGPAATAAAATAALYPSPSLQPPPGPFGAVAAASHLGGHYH
# Summary of the method: (§1)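 Human transcription factors fused to GST were expressed in yeast, captured on glutathione beads, given DNA barcodes and pooled with a GST-only negative control. Pools were incubated with 200 nmole of a 16-mer random double-stranded DNA library in Tris/NaCl/DTT/glycerol buffer at room temperature for 30 min. They were then washed, crosslinked with 0.1% formaldehyde, proximity-ligated (BsaI/T4 ligase, 1 h, 37 °C), PCR-amplified and sequenced on an Illumina NextSeq500. Binding signal is each 6-mer's read frequency for a factor divided by its frequency for the GST control.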
# [2] = biological target: ETV5 (Homo sapiens, UniProt P41161 1-510); conditions: protein: recombinant; tags: N-terminal GST; dsDNA, one strand shown
# Chain of ETV5 (P41161 whole entry): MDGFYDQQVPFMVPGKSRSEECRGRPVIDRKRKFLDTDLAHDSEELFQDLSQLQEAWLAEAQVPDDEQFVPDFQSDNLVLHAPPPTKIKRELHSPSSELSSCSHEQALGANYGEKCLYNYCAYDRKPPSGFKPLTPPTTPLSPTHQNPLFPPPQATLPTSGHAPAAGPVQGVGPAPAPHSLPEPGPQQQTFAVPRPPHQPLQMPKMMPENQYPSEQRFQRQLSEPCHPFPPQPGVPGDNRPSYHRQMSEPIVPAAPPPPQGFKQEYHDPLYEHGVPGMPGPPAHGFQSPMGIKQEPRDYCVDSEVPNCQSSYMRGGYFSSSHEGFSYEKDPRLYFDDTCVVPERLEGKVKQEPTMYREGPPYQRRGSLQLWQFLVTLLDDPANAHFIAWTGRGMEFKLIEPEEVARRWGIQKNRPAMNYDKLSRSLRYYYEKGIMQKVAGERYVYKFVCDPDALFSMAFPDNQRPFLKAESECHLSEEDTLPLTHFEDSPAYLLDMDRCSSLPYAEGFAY
# Summary of the method: as §1
# [3] = biological target: HSF1 (Homo sapiens, UniProt Q00613 1-529); conditions: protein: recombinant; tags: N-terminal GST; chain copies: 3; dsDNA, one strand shown
# Chain of HSF1 (Q00613 whole entry): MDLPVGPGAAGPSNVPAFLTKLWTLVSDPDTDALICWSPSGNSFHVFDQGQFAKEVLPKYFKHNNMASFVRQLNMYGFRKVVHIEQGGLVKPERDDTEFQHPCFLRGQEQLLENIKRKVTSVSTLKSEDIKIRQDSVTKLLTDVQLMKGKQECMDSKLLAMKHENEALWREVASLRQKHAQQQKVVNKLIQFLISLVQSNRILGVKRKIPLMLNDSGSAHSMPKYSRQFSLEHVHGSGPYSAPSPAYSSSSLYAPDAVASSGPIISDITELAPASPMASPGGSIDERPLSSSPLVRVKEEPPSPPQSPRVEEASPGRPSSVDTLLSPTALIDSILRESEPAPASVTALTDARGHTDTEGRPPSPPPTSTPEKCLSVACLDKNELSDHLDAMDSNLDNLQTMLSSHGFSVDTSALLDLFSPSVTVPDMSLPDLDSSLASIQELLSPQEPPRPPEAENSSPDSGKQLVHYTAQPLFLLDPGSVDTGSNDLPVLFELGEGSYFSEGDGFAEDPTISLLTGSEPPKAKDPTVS
# Summary of the method: as §1
# [4] = biological target: T2, SPIC (Homo sapiens, UniProt Q8N5J4 1-248); conditions: protein: recombinant; tags: N-terminal GST; dsDNA, one strand shown
# T2 sequence: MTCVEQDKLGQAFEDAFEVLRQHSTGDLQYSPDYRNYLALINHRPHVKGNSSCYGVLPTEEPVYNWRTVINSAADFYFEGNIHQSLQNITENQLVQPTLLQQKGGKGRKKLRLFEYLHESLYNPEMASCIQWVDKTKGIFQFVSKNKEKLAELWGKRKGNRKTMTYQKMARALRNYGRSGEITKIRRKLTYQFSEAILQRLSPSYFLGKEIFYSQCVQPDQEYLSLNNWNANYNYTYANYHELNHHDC
# Summary of the method: as §1
# [5] = biological target: ELF4 (Homo sapiens, UniProt Q99607 1-663); conditions: protein: recombinant; tags: N-terminal GST; dsDNA, one strand shown
# Chain of ELF4 (Q99607 whole entry): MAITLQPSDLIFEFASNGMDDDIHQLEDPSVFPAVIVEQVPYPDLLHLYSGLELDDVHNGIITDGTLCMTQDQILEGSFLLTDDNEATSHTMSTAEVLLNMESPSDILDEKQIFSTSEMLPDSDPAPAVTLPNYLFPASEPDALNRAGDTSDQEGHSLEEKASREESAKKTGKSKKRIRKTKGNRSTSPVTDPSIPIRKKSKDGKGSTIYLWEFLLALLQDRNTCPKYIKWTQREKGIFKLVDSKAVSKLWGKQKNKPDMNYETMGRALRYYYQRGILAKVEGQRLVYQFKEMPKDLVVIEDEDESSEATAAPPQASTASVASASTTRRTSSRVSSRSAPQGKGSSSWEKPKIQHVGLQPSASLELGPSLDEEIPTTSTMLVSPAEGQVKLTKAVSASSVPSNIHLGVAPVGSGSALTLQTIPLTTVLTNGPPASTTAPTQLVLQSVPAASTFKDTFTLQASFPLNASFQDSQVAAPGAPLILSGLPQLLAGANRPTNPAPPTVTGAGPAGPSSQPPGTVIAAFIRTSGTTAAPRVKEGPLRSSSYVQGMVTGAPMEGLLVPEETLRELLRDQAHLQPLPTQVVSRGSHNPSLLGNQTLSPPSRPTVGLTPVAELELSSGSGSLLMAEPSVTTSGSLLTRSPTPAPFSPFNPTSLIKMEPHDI
# Summary of the method: as §1
# [6] = biological target: T3, ELK4 (Homo sapiens, UniProt P28324-2 1-405); conditions: protein: recombinant; tags: N-terminal GST; dsDNA, one strand shown
# T3 sequence: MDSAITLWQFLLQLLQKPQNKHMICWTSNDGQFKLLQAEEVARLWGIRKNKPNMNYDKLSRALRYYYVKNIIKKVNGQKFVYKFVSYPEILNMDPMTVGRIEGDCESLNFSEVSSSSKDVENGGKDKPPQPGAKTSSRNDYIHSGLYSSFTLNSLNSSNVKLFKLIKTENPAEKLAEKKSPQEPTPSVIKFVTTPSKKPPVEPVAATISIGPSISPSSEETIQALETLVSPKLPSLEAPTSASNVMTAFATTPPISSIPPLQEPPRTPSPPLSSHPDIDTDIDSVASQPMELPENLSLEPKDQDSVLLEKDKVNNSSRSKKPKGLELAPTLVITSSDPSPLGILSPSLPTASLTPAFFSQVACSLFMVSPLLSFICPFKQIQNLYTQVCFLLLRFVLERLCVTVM
# Summary of the method: as §1
# [7] = biological target: T4, ETV2 (Homo sapiens, UniProt O00321 1-342); conditions: protein: recombinant; tags: N-terminal GST; dsDNA, one strand shown
# T4 sequence: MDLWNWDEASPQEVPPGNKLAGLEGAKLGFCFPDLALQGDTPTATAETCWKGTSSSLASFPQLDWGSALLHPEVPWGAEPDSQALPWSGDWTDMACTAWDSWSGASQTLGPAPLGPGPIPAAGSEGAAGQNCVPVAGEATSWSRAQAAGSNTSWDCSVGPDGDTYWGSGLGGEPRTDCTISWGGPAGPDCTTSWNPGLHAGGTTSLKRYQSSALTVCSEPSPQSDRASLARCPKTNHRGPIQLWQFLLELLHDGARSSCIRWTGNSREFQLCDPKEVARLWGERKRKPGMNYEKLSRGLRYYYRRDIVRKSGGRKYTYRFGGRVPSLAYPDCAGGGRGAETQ
# Summary of the method: as §1
# [8] = biological target: T5, ELF3 (Homo sapiens, UniProt P78545 1-371); conditions: protein: recombinant; tags: N-terminal GST; dsDNA, one strand shown
# T5 sequence: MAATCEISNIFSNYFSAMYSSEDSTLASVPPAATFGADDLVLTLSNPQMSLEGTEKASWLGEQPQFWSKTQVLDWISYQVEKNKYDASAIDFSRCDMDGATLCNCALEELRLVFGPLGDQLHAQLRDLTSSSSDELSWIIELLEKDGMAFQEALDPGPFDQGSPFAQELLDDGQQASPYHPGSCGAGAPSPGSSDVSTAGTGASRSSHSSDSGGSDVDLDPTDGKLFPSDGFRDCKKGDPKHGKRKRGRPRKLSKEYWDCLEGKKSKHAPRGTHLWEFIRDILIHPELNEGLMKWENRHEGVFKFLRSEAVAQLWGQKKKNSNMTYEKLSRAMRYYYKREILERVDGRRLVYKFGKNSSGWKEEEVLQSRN
# Summary of the method: as §1
# [9] = biological target: CRX (Homo sapiens, UniProt O43186 1-299); conditions: protein: recombinant; tags: N-terminal GST; dsDNA, one strand shown
# Chain of CRX (O43186 whole entry): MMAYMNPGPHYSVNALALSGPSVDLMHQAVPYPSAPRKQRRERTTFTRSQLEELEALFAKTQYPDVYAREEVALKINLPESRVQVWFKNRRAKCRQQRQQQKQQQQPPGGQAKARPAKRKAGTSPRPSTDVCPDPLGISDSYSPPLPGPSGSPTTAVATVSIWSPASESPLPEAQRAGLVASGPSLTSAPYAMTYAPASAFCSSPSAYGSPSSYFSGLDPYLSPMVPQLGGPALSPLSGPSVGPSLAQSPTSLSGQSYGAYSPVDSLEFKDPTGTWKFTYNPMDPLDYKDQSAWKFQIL
# Summary of the method: as §1
# [10] = biological target: ETV1 (Homo sapiens, UniProt P50549 1-477); conditions: protein: recombinant; tags: N-terminal GST; dsDNA, one strand shown
# Chain of ETV1 (P50549 whole entry): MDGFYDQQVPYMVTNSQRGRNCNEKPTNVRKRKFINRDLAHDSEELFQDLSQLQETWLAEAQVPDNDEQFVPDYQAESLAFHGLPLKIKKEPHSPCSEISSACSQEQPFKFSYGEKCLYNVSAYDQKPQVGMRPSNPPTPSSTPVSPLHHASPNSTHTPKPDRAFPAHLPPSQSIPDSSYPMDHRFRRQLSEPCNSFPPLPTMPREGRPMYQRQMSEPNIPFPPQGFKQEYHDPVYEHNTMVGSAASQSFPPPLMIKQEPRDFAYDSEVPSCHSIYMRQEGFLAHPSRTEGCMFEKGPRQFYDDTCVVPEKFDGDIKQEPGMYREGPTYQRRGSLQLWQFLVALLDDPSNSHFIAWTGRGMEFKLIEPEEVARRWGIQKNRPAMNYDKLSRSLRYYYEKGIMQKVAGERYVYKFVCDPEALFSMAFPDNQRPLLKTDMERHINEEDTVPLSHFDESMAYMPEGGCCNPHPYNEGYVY
# Summary of the method: as §1
# [11] = biological target: T6, ERF (Homo sapiens, UniProt P50548 1-548); conditions: protein: recombinant; tags: N-terminal GST; dsDNA, one strand shown
# T6 sequence: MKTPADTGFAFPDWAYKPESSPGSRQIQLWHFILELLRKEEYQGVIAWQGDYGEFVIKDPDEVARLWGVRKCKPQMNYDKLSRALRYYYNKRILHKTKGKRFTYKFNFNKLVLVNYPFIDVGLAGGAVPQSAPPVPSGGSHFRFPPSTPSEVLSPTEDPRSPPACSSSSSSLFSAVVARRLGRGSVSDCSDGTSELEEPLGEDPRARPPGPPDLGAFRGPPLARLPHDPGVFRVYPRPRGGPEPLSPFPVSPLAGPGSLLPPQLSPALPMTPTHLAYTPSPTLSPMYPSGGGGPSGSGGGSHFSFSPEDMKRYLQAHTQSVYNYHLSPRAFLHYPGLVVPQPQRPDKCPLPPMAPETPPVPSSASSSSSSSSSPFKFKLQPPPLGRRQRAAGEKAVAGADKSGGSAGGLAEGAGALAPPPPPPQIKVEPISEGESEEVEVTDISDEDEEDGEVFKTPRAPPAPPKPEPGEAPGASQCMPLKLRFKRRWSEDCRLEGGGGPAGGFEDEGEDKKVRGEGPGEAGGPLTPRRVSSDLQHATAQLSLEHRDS
# Summary of the method: as §1
# [12] = biological target: T7, ETV3L (Homo sapiens, UniProt Q6ZN32 1-361); conditions: protein: recombinant; tags: N-terminal GST; dsDNA, one strand shown
# T7 sequence: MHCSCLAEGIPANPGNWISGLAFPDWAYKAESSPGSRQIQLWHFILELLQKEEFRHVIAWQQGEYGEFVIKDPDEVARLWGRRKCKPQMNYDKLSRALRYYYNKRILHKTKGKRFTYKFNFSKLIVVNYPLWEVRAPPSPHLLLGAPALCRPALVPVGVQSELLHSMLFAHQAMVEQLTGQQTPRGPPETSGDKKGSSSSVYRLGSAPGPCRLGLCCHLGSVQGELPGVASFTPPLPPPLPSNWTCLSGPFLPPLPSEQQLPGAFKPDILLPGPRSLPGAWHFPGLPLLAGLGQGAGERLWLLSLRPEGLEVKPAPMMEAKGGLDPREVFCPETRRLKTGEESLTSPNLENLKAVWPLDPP
# Summary of the method: as §1
# [13] = biological target: T8, ETS2 (Homo sapiens, UniProt P15036 1-469); conditions: protein: recombinant; tags: N-terminal GST; dsDNA, one strand shown
# T8 sequence: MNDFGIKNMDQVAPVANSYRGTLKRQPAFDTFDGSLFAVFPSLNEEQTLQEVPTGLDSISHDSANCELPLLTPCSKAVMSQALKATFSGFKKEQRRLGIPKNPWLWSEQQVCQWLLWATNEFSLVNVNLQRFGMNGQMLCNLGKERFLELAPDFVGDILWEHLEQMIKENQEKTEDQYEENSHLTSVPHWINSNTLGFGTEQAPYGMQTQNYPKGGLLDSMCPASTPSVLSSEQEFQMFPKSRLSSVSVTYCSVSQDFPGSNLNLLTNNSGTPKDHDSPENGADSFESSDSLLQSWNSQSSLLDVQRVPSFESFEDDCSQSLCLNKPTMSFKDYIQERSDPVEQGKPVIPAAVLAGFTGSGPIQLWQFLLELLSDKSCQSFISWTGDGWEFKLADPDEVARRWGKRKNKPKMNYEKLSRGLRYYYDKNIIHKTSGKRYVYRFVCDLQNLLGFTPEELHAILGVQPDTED
# Summary of the method: as §1
# [14] = biological target: T9, SPDEF (Homo sapiens, UniProt O95238 1-335); conditions: protein: recombinant; tags: N-terminal GST; dsDNA, one strand shown
# T9 sequence: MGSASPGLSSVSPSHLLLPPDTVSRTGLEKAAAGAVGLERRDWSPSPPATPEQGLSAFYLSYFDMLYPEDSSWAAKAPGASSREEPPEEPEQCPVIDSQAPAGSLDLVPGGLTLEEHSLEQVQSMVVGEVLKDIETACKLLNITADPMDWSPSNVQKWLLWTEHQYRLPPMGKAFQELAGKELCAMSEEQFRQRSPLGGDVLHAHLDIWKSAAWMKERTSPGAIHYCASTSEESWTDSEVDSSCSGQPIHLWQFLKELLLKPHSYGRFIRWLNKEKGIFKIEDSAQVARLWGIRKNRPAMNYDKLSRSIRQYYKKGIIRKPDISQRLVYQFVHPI
# Summary of the method: as §1
# [15] = biological target: T10, ETV7 (Homo sapiens, UniProt Q9Y603 1-341); conditions: protein: recombinant; tags: N-terminal GST; dsDNA, one strand shown
# T10 sequence: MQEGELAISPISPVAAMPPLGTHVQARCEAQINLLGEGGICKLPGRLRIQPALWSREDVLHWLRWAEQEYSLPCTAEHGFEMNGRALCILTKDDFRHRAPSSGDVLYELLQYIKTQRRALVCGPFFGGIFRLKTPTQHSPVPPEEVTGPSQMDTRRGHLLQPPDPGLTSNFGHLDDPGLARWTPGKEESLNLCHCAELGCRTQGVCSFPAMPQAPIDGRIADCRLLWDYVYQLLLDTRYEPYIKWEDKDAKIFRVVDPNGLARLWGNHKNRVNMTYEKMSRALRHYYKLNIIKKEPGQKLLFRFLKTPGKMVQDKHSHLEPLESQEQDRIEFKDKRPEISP
# Summary of the method: as §1
# [16] = biological target: T11, ELF5 (Homo sapiens, UniProt Q9UKW6-2 1-255); conditions: protein: recombinant; tags: N-terminal GST; dsDNA, one strand shown
# T11 sequence: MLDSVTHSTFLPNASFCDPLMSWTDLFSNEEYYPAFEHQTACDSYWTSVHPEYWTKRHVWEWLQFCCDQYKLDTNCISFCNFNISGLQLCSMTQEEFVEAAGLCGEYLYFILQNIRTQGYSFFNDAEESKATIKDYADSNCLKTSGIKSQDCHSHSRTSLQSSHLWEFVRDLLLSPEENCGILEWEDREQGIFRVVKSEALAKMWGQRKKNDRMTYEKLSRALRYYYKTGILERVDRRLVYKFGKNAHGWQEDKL
# Summary of the method: as §1
# [17] = biological target: T12, ETV3 (Homo sapiens, UniProt P41162-2 1-143); conditions: protein: recombinant; tags: N-terminal GST; dsDNA, one strand shown
# T12 sequence: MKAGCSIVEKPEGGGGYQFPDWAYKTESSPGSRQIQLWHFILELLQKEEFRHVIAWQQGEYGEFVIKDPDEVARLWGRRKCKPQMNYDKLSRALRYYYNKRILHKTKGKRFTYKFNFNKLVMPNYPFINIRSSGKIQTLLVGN
# Summary of the method: as §1
# [18] = biological target: ETV6 (Homo sapiens, UniProt P41212 1-452); conditions: protein: recombinant; tags: N-terminal GST; dsDNA, one strand shown
# Chain of ETV6 (P41212 whole entry): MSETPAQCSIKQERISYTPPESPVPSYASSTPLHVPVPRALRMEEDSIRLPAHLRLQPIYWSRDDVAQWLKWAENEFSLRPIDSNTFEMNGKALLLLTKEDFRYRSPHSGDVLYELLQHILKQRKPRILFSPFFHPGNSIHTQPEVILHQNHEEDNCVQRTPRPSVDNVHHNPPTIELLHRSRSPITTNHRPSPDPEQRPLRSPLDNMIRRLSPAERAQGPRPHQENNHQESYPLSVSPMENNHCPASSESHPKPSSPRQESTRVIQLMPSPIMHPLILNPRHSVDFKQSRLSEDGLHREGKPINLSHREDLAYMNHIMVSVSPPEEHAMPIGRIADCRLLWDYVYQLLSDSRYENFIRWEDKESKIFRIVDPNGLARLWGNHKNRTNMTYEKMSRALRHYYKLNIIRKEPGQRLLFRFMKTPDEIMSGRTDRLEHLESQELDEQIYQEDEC
# Summary of the method: as §1
sequence,measurement,setting,value
ACCGAC,binding signal,[1],"1.36 fold enrichment (6-mer frequency, TF over GST control)"
same,binding signal,[2],"1.31 fold enrichment (6-mer frequency, TF over GST control)"
same,binding signal,[3],"1.05 fold enrichment (6-mer frequency, TF over GST control)"
same,binding signal,[4],"1.37 fold enrichment (6-mer frequency, TF over GST control)"
same,binding signal,[5],"1.31 fold enrichment (6-mer frequency, TF over GST control)"
same,binding signal,[6],"1.24 fold enrichment (6-mer frequency, TF over GST control)"
same,binding signal,[7],"1.36 fold enrichment (6-mer frequency, TF over GST control)"
same,binding signal,[8],"1.17 fold enrichment (6-mer frequency, TF over GST control)"
same,binding signal,[9],"1.05 fold enrichment (6-mer frequency, TF over GST control)"
same,binding signal,[10],"1.37 fold enrichment (6-mer frequency, TF over GST control)"
same,binding signal,[11],"1.29 fold enrichment (6-mer frequency, TF over GST control)"
same,binding signal,[12],"1.44 fold enrichment (6-mer frequency, TF over GST control)"
same,binding signal,[13],"1.38 fold enrichment (6-mer frequency, TF over GST control)"
same,binding signal,[14],"1.37 fold enrichment (6-mer frequency, TF over GST control)"
same,binding signal,[15],"1.25 fold enrichment (6-mer frequency, TF over GST control)"
same,binding signal,[16],"1.25 fold enrichment (6-mer frequency, TF over GST control)"
same,binding signal,[17],"1.27 fold enrichment (6-mer frequency, TF over GST control)"
same,binding signal,[18],"1.41 fold enrichment (6-mer frequency, TF over GST control)"
